Test results taken from the supplement of paper PMC12636033.
± gives the standard deviation of the averaged measurements. In all, about 33,000 sequences were measured (“E-score (rank enrichment, -0.5 to 0.5)”: median about -0.0028, highest 2% from about 0.23 on). This excerpt belongs to a sample that is enriched for the highest values.

System: 2Sb-muMax20 (muMax20 with two 1,3-bis(methyl)benzene Cys staples, A13C/A17C and Q88C/A92C, C-terminal Lys)
Experiment: PBM 8-mer E-score (E-score (rank enrichment, -0.5 to 0.5)); higher = stronger preferential binding
Description: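 Protein binding microarray (universal PBM chip covering all 10-mers in fixed probe flanks) with chemically synthesized human Max(13-93) bHLH-LZ analogs (not full-length Max) bearing noncanonical residues (hArg, Tha, Aib, Nle at 65) and aromatic Cys staples. Read-out per 8-mer (and its reverse complement): E-score (rank-based enrichment, -0.5 to 0.5) and Z-score of median probe intensity.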

Sequence	PBM 8-mer E-score
ACGCCACA	0.113 ± 0.019
ACCCCCAT	-0.188 ± 0.066
TACATGTA	0.238 ± 0.06
AGTCCTCA	-0.113 ± 0.048
GATGATCC	-0.0779 ± 0.039
CAAAATTA	0.108 ± 0.0041
CACACTAG	0.0294 ± 0.013
CGCTACTC	-0.172 ± 0.031
AATACAAC	0.218 ± 0.053
ATATGGGC	0.192 ± 0.062
CCTACCCC	0.248 ± 0.062
GTATGATA	0.258 ± 0.026
AGGCAGGC	-0.109 ± 0.057
AACCCATG	0.106 ± 0.067
AAGTGTCC	0.0439 ± 0.046
ATATAGCC	0.234 ± 0.01
ACTACATA	0.239 ± 0.06
ACGAAGAT	0.0215 ± 0.059
CGTGCACA	0.123 ± 0.094
CCCATAAG	0.277 ± 0.06
ATAATAGA	0.087 ± 0.027
TAAATATA	0.238 ± 0.0035

Sequence	PBM 8-mer E-score
CCCACCCC	0.307 ± 0.058
ATCAATTC	0.0558 ± 0.082
GATTCCCA	-0.109 ± 0.031
ATGACTGC	0.00213 ± 0.035
GTCCCCTA	0.093 ± 0.011
CTATAGCC	0.0346 ± 0.087
ATGTGTTG	0.197 ± 0.039
ACACCCTC	0.0661 ± 0.073
AATTTGGT	0.0829 ± 0.018
CCCCAAAG	-0.0426 ± 0.063
GAAGCGAC	-0.0841 ± 0.007
AAAAAAAG	0.126 ± 0.056
ACACGCGG	0.145 ± 0.026
AGTATAAG	0.272 ± 0.011
TATCTTGA	0.163 ± 0.012
CTAACAAG	0.0426 ± 0.045
ATTGTCTA	0.277 ± 0.0069
AACAAACA	0.257 ± 0.003
ACTATTAA	0.176 ± 0.026
ATTACTAC	0.296 ± 0.011
CGTGGAAG	0.0947 ± 0.13
ATGCATTC	0.248 ± 0.054

Sequence	PBM 8-mer E-score
ATCGCTCA	0.0207 ± 0.008
CGAAAACC	-0.0224 ± 0.019
AGATGTTG	-0.0885 ± 0.12
CCTGGTTA	-0.0217 ± 0.078
CGATCAGA	-0.199 ± 0.015
ACTATAGG	-0.00711 ± 0.032
ATTAGTTG	0.205 ± 0.022
ATAGGTAA	0.0236 ± 0.0059
CATGCATG	0.349 ± 0.03
ATCACGCC	0.0526 ± 0.033
ACTAAGGC	0.00844 ± 0.07
ATCAATCG	0.16 ± 0.067
ACATATCA	0.2689 ± 0.00057
AGTATAAA	0.188 ± 0.0027
ATCGCGAT	0.255 ± 0.036
CGTGTGAA	-0.155 ± 0.051
ATTTAGCG	0.0611 ± 0.079
TCTGTGCA	-0.0114 ± 0.085
AATAGCTC	0.0405 ± 0.046
AGTTCAAA	-0.0257 ± 0.13
ACATACAG	0.188 ± 0.014
TATATATA	0.326 ± 0.048

Sequence	PBM 8-mer E-score
GGCCACAA	-0.0539 ± 0.0061
ATCATGAA	0.1293 ± 0.00082
ATATAAAT	0.2095 ± 0.00022
ACCCCAGG	-0.107 ± 0.067
CCCTATTA	0.0897 ± 0.046
CGTCAATA	-0.0166 ± 0.034
ATAGCAAG	0.157 ± 0.0043
CACGTGGC	0.317 ± 0.015
GCACGCAA	-0.108 ± 0.043
TATAGATA	0.213 ± 0.042
ATCTTGTA	-0.0155 ± 0.031
CCACCCTC	0.234 ± 0.036
AATGCAAC	0.0741 ± 0.045
CAGGCAAG	-0.0204 ± 0.051
GGAATGCA	0.038 ± 0.021
ATGTCCCC	0.0908 ± 0.0075
GACGTGGA	0.0221 ± 0.026
CACAACAC	0.219 ± 0.035
ACACAACG	0.0437 ± 0.0021
AATTAAAC	0.19 ± 0.065
ACATGTGC	0.167 ± 0.0089
AGCACGTC	-0.156 ± 0.042

Sequence	PBM 8-mer E-score
AAAATCAC	0.28 ± 0.019
CCGCCCGG	-0.235 ± 0.023
GGCCCCAC	0.103 ± 0.019
CACACGTA	0.127 ± 0.0021
CCTTATTA	0.28 ± 0.023
CTGATACA	-0.049 ± 0.059
CAAGGCAA	0.0983 ± 0.056
GTGTATTA	0.244 ± 0.061
TGCCCCCA	0.0887 ± 0.0026
AATCTAGA	-0.047 ± 0.028
AAGTGGGG	0.264 ± 0.032
ACATGTCG	0.166 ± 0.058
ATATATAA	0.221 ± 0.099
ATCACCGA	-0.0646 ± 0.084
ACTCCCCT	0.266 ± 0.028
GGGAATGA	0.322 ± 0.017
ACGACGAC	-0.124 ± 0.0076
ATATTATC	0.112 ± 0.0097
AAATAAAT	0.172 ± 0.013
TACCTTAA	-0.0174 ± 0.012
CATTAATG	0.18 ± 0.016
AACCCCAG	0.0383 ± 0.14
